Data published in PMC5540273 (PLoS ONE, 2017).

System: RPS6KA4(Kin.Dom.2-C-terminal)
Conditions: concentration: 1 μM, replicates: in singlicate; n = 1
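Further: KINOMEscan kinase panel screen.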

Row | SMILES | %Inh [%]
1 | COC(=O)c1cccc(NC(=O)NC2CCN(c3ccnc(Nc4ccc(F)cc4)n3)C2)c1 (stereo not drawn) [GSK1379725] | 0
2 | O=C(Nc1n[nH]c2nc(-c3cccs3)c(Br)cc12)C1CC1 [SB-735297] | 8
3 | CC(=O)c1c(C)c2cnc(Nc3ccc(N4CCNCC4)cn3)nc2n(C2CCCC2)c1=O | 0
4 | CN1c2ccc(-c3ccc(C(N)=O)cc3)cc2-c2[nH]ncc2S1(=O)=O | 26
5 | CNc1cc(-c2ccc3c(N)n[nH]c3c2)nc(N)n1 [GSK2224810] | 15
6 | Cn1cncc1C(=O)NC1CCN(c2ccnc(Nc3ccc(F)cc3)n2)C1 (stereo not drawn) [GSK1379717] | 0
7 | Cn1cncc1-c1cc2c(Nc3ccc(OCc4ccccc4)cc3)ncnc2cn1 [GW281179] | 0
8 | COc1ccc(-c2coc3ccc(-c4nnc(C)o4)cc23)cc1 | 0
9 | Cc1ccc(NC(=O)Nc2ccc(Cl)cc2)cc1-c1ccc(C(=O)Nc2ccncc2)cc1 [GSK1398472] | 0
10 | CC(=O)c1c(C)c2cnc(Nc3ccn(C)n3)nc2n(C2CCCC2)c1=O | 0
11 | COc1ccc(Nc2nccc(N3CCC(NC(=O)c4cc5ccccc5s4)C3)n2)cc1 (stereo not drawn) [GSK1379738] | 0
12 | Cc1nccc(-c2c(-c3ccc(F)cc3)ncn2CCCN2CCOCC2)n1.Cl [SB-282975] | 15
13 | CC[C@@H]1CO[C@H](C(=O)Nc2ccccc2)CN1c1cc(-c2ccc3c(N)n[nH]c3c2)nc(NC)n1 [GSK2376236] | 0
14 | NS(=O)(=O)c1cccc(N/C=C2\C(=O)Nc3ccc(S(=O)(=O)Cc4c(Cl)cccc4Cl)cc32)c1 [GSK398099] | 0
15 | Nc1cccc(-c2ccc3c(N)n[nH]c3c2)n1 [GSK2192730] | 0
16 | CCCCc1nn2ncccc2c1-c1ccnc(NC2CC2)n1 [GW684374] | 0
17 | CNc1nc(-c2ccc3c(N)n[nH]c3c2)cc(N2C[C@@H](C(=O)NC3CCCCC3)OC[C@H]2C)n1 [GSK2375584] | 0
18 | COc1cccc(C2=C(Nc3cc(Cl)c(O)c(Cl)c3)C(=O)NC2=O)c1 [SB-390767] | 0
19 | COc1ccc(CSc2nnc(-c3ccc4ncsc4c3)o2)cc1C(F)(F)F | 5
20 | Cc1c(Cn2c(C)c(C)n3c(=O)cc(N4CCOCC4)nc23)cccc1C(F)(F)F [GSK2328680] | 0
21 | CNc1nc(-c2ccc3c(N)n[nH]c3c2)cc(N2C[C@@H](C(=O)Nc3ccccc3)CC[C@H]2C)n1 [GSK2298859] | 0
22 | Cc1ccccc1-c1cc(-c2c[nH]nc2-c2ccccn2)ccn1 [GW680061] | 0
23 | COc1ccc(Nc2nccc(NCCNC(=O)Nc3cc(C)ccc3C)n2)cc1 [GSK1379899] | 0

System: RPS6KA5(Kin.Dom.1-N-terminal)
Conditions: concentration: 1 μM, replicates: in singlicate; n = 1

Row | SMILES | %Inh [%]
24 | O=C(Nc1n[nH]c2nc(-c3ccco3)c(Br)cc12)C1CCN(Cc2ccccc2)C1.O=C(O)[C@H](O)[C@@H](O)C(=O)O (stereo not drawn) [SB-742034] | 0
25 | Cn1cnc2c(N)ncnc21 [SKF-97623] | 0
26 | COc1ccc(Nc2nccc(-c3ccc(NC(=O)c4cc5cc(F)ccc5[nH]4)cc3)n2)cc1 [GSK1229496] | 0
27 | CNC(=O)c1ccc(C)c(-n2c(C)cc(OCc3ccc(F)cc3F)c(Br)c2=O)c1 | 0
28 | Nc1nccc(-c2c(-c3ccc(F)cc3)ncn2C2CCN(Cc3ccccc3)CC2)n1 [SB-219980] | 0
29 | Cc1ccc(NC(=O)Nc2ccccc2)cc1-c1ccc(C(=O)Nc2ccncc2)cc1 [GSK1398471] | 13
30 | Fc1ccc(-c2nc[nH]c2-c2ccncc2)cc1 [SB-217360] | 0
31 | CC(C)c1cc(-c2ccc3c(N)n[nH]c3c2)nc(N)n1 [GSK2250882] | 0
32 | Fc1ccc(-c2nc3n(c2-c2ccncc2)CCS3)cc1 [GI98581] | 10
33 | CCc1ccc(-c2ccc3c(c2)-c2n[nH]cc2S(=O)(=O)N3C)cc1 | 0
34 | COc1ccc(CSc2nnc(-c3ccc4c(c3)CCO4)o2)cc1 | 0
35 | CSc1ccc(-c2nc3n(c2-c2ccncc2)CCC3)cc1 [SKF-105561] | 5
36 | COc1cccc(NC(=O)Nc2ccc(C)c(-c3ccc(C(=O)Nc4ccncc4)cc3)c2)c1 [GSK1398474] | 12
37 | O=c1cc(N2CCOCC2)nc2n(Cc3cccc(Cl)c3Cl)c3ccccc3n12 [GSK2299009] | 16
38 | COC(=O)c1cccc(NC(=O)NC2CCN(c3ccnc(Nc4ccc(F)cc4)n3)C2)c1 (stereo not drawn) [GSK1379725] | 0
39 | O=C(Nc1n[nH]c2nc(-c3cccs3)c(Br)cc12)C1CC1 [SB-735297] | 10
40 | CC(=O)c1c(C)c2cnc(Nc3ccc(N4CCNCC4)cn3)nc2n(C2CCCC2)c1=O | 0
41 | CN1c2ccc(-c3ccc(C(N)=O)cc3)cc2-c2[nH]ncc2S1(=O)=O | 0
42 | CNc1cc(-c2ccc3c(N)n[nH]c3c2)nc(N)n1 [GSK2224810] | 0

Row | SMILES | %Inh [%]
43 | Cn1cncc1C(=O)NC1CCN(c2ccnc(Nc3ccc(F)cc3)n2)C1 (stereo not drawn) [GSK1379717] | 0
44 | Cn1cncc1-c1cc2c(Nc3ccc(OCc4ccccc4)cc3)ncnc2cn1 [GW281179] | 11
45 | COc1ccc(-c2coc3ccc(-c4nnc(C)o4)cc23)cc1 | 4
46 | Cc1ccc(NC(=O)Nc2ccc(Cl)cc2)cc1-c1ccc(C(=O)Nc2ccncc2)cc1 [GSK1398472] | 17
47 | CC(=O)c1c(C)c2cnc(Nc3ccn(C)n3)nc2n(C2CCCC2)c1=O | 0
48 | COc1ccc(Nc2nccc(N3CCC(NC(=O)c4cc5ccccc5s4)C3)n2)cc1 (stereo not drawn) [GSK1379738] | 0
49 | Cc1nccc(-c2c(-c3ccc(F)cc3)ncn2CCCN2CCOCC2)n1.Cl [SB-282975] | 5
50 | CC[C@@H]1CO[C@H](C(=O)Nc2ccccc2)CN1c1cc(-c2ccc3c(N)n[nH]c3c2)nc(NC)n1 [GSK2376236] | 28
51 | NS(=O)(=O)c1cccc(N/C=C2\C(=O)Nc3ccc(S(=O)(=O)Cc4c(Cl)cccc4Cl)cc32)c1 [GSK398099] | 0
52 | Nc1cccc(-c2ccc3c(N)n[nH]c3c2)n1 [GSK2192730] | 0
53 | CCCCc1nn2ncccc2c1-c1ccnc(NC2CC2)n1 [GW684374] | 0
54 | CNc1nc(-c2ccc3c(N)n[nH]c3c2)cc(N2C[C@@H](C(=O)NC3CCCCC3)OC[C@H]2C)n1 [GSK2375584] | 25
55 | COc1cccc(C2=C(Nc3cc(Cl)c(O)c(Cl)c3)C(=O)NC2=O)c1 [SB-390767] | 6
56 | COc1ccc(CSc2nnc(-c3ccc4ncsc4c3)o2)cc1C(F)(F)F | 17
57 | Cc1c(Cn2c(C)c(C)n3c(=O)cc(N4CCOCC4)nc23)cccc1C(F)(F)F [GSK2328680] | 16
58 | CNc1nc(-c2ccc3c(N)n[nH]c3c2)cc(N2C[C@@H](C(=O)Nc3ccccc3)CC[C@H]2C)n1 [GSK2298859] | 29
59 | Cc1ccccc1-c1cc(-c2c[nH]nc2-c2ccccn2)ccn1 [GW680061] | 4
60 | COc1ccc(Nc2nccc(NCCNC(=O)Nc3cc(C)ccc3C)n2)cc1 [GSK1379899] | 49
